This is part of a sample that, as a whole, favours compounds with a hit. Of some 79,000 tested, about 15% had one in any assay. Unmarked numbers belong to inactive results. Activity calls are given as the source filed them. Rule as the data show it: active = growth inhibition above about 70%; inactive = the rest.
Experiment: NCI Yeast Anticancer Drug Screen. Data for the rad50 strain (AID 155);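 also: 0% = growth of vehicle-only cultures of the same strain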
Conditions: S. cerevisiae rad50 strain growth inhibition; at 1.2 µM; hits give high values
Procedure, shortened: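 Yeast carrying a defined DNA repair defect were exposed to test compounds, and growth was compared with vehicle-treated controls to give percent inhibition.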

Compound | growth inhibition
S=C(S)NN1CCOCC1 | 87% (active)
COc1cc2c3c(cccc3c1)C(=O)N(CCN(C)C)C2=O | 10%
COC(=O)C1=C(C)NC(C)=C(C(=O)OCCCN2CCC(c3ccccc3)(c3ccccc3)CC2)C1c1cccc([N+](=O)[O-])c1 (stereo not given) | 1%
c1ccc2c(c1)Oc1cccc3cccc-2c13 | -2%
CN(C)CCOc1ccc2c(c1)C/C(=C/c1ncc([N+](=O)[O-])n1C)C2=O | 40%
Cc1ccc(CCC2=CCCc3c2ccc2ccccc32)cc1 | -1%
CNC(=O)OCc1c(COC(=O)NC)c(-c2ccc(Cl)c(Cl)c2)n2c1CCC2 | -51%
Clc1ccccc1C1OC1c1ccccc1Cl (stereo not given) | -66%
O=[N+]([O-])c1cc(CCl)ccc1CCl | 7%
O=C1C=CC(=O)c2c(O)c(Nc3ccc(OC(F)(F)F)cc3)c(Cl)c(O)c21 | -16%
S=c1[nH]nc(Nc2ccc(Cl)cc2)s1 | -7%
Cn1ccnc1Oc1ccc(Cl)cc1 | -9%
BrCc1cccc2ccc3cccc(CBr)c3c12 | -3%
O=C1c2ccccc2-c2nc3ccccc3nc21 | -6%
CCCCCCCCCCCCCCCCCCNC | -10%
Oc1ccc(NCn2c(=S)sc3ccccc32)cc1 | -2%
O=C1C2CC[C@@H]3C(=O)C(Cl)(Cl)[C@@H]3CCC2C1(Cl)Cl (stereo not given in full) | 5%
CC[n+]1ccc2c(C)c3[nH]c4ccc(O)cc4c3c(C)c2c1 | -24%
Cc1ccc(-n2cc(-c3ccc(Cl)cc3)c(C#N)c2N)cc1 | -3%
CC(=O)[O][Bi]([c]1ccccc1)[c]1ccccc1 | 36%

Compound | growth inhibition
CC1=C(SCCO)C(=O)c2ccccc2C1=O | -3%
C/C(=N\O)C1CC2C=C(C#N)C1N(Cc1ccccc1)C2 (stereo not given) | -3%
CC(Br)C(=O)c1ccc2cc(Br)c3ccccc3c2c1 (stereo not given) | 1%
Nc1nc(-c2cccnc2)cc(-c2cc(-c3cccnc3)nc(N)n2)n1 | 0%
CC(C)=CC(=O)O[C@@H]1CC(C)(C)CC2C3=CCC4[C@]56CC[C@](O)(OC5)C(C)(C)C6CC[C@@]4(C)C3(C)CC[C@]21C(=O)O (stereo not given in full) | 1%
CCC(C)COC(=O)c1ccc(N=Cc2ccc(C=Nc3ccc(C(=O)OCC(C)CC)cc3)cc2)cc1 (stereo not given) | -2%
Oc1cccc2c(Cl)ccnc12 | 43%
O=C(O)c1cccc(-c2c3ccc(=O)cc-3oc3cc(O)ccc23)c1 | 9%
CN(CCc1ccccn1)c1ccc2c(c1)Cc1ccccc1-2 | 4%
Cc1cc(S(=O)(=O)/N=C(/NN)NNc2cccc(C(F)(F)F)n2)c(S)cc1Cl | 0%
O=C1C2C(C(=O)N1c1ccc(OCc3ccccc3)cc1)C1c3ccccc3C2C2CCCCN21 (stereo not given) | 3%
Nc1ccccc1CC(O)C(=O)O (stereo not given) | 3%
O=C(O)C1CCCCC1c1c2ccc(=O)c(O)c-2oc2c(O)c(O)ccc12 (stereo not given) | -12%
Cc1ccc2ccc(O)cc2c1 | -23%
O=C1C(=O)c2ccccc2C=C1[N+](=O)[O-] | 0%
COC(=O)c1ccc(NCC2=CC(=O)C=CC2=O)cc1O | 12%
C(CCSC1=NCCN1)CSC1=NCCN1 (tested in a mixture with another compound) | 21%
N#Cc1c(N)[nH]c2ccc(Sc3ccccc3)cc12 | 1%
CCNc1nnc(CSc2nc(-c3ccccc3)c(-c3ccccc3)[nH]2)s1 | -3%
CC[C@@]1(O)C(=O)OCc2c1cc1n(c2=O)Cc2cc3c(N)cccc3nc2-1 | 70% (active)
